Results: PubChem BioAssay
Calls of active or inactive are those of the source.

Columns and labels:
[1] = test system: Plasmodium falciparum Sir2 (PF13_0152, Sir2A); test: Plasmodium falciparum Sir2A binding compounds – biochemical, small-molecule microarray, 635 nm fluorescence, primary screen (AID 1098); conditions: fluorescence 635 nm, higher = more signal;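 further: score merges spot fluorescence intensity with its signal-to-noise ratio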
[2] = probe aDKK1 binding to arrayed compounds – biochemical, biotinylated probe, 635/667 nm fluorescence, primary screen (AID 1099); conditions: small-molecule microarray, higher = more signal;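 further: score merges 667nm spot fluorescence with signal to noise across triplicate slides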
[3] = probe aCHRDL2 binding to arrayed compounds – biochemical, biotinylated probe, 635/667 nm fluorescence, primary screen (AID 1100); conditions: small-molecule microarray, higher = more signal
[4] = change in splice reporter luminescence, either direction, cell-based, HEK293, spliceosome inhibition project, primary screen (AID 1101); conditions: HEK293 splicing luciferase reporter, 24 h, higher = more signal, called active from +8 up or from −8 down;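 further: HEK293 cells carrying a splicing-competent luciferase reporter gene; test concentration not given here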
[5] = biological target: Fibroblast growth factor 10 (Homo sapiens) (UniProt O15520); test: compounds binding fibroblast growth factor 10 – biochemical, small-molecule microarray, 635 nm fluorescence, primary screen (AID 1102); conditions: FGF10 binding, fluorescence 635 nm, higher = more signal
Chain of Fibroblast growth factor 10 (Homo sapiens) (O15520 whole entry, looked up): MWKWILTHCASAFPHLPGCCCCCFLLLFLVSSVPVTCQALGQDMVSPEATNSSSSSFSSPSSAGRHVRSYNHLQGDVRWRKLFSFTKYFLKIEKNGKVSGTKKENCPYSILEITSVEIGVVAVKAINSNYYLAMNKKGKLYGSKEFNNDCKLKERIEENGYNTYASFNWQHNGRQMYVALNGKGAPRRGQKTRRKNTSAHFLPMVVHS

[6] = test system: glycogen synthase kinase-3 (GSK3A per assay name; protocol says GSK3B); test: compounds binding glycogen synthase kinase-3 – biochemical, small-molecule microarray, 635 nm fluorescence, GSK3A, primary screen (AID 1103); conditions: fluorescence 635 nm, higher = more signal; further: the record names both GSK3A and GSK3B
[7] = biological target: Epidermal growth factor receptor (Homo sapiens) (UniProt P00533); test: compounds binding epidermal growth factor receptor – biochemical, small-molecule microarray, 635 nm fluorescence, primary screen (AID 1104); conditions: EGFR binding, higher = more signal;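 further: score merges 667 nm emission intensity with spot signal to noise over triplicate slides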
Chain of Epidermal growth factor receptor (Homo sapiens) (P00533 whole entry, looked up): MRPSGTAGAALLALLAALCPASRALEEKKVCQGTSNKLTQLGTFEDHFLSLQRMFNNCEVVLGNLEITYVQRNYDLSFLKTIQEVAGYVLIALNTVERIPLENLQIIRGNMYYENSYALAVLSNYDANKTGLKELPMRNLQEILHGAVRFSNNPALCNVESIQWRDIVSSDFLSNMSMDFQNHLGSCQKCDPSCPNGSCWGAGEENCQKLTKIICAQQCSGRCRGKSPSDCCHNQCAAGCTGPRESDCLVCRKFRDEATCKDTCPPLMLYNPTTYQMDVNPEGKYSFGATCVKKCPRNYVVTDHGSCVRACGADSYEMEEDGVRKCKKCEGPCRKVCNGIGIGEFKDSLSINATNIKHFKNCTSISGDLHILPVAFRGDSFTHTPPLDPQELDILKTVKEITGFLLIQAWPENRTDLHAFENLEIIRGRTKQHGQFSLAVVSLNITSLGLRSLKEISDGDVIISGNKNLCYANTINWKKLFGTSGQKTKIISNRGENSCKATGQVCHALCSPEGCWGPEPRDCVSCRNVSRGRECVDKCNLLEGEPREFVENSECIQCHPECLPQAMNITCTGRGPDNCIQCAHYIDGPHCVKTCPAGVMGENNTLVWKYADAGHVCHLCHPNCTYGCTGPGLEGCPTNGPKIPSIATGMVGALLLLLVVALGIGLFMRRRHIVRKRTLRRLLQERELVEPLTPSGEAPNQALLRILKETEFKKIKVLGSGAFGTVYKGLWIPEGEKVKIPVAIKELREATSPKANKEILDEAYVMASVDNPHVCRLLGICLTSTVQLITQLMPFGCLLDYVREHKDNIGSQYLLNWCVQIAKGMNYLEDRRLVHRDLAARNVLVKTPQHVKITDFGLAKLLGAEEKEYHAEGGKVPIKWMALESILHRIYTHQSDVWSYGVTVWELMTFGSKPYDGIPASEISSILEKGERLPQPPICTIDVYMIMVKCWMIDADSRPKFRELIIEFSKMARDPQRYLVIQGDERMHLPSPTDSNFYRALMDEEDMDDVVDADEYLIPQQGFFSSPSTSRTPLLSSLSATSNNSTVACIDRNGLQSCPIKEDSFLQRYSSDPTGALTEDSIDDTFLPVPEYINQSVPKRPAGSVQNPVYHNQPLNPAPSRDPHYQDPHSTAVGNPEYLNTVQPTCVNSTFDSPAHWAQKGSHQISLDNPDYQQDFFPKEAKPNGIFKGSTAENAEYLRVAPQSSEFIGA

[8] = biological target: Follistatin-related protein 3 (Homo sapiens) (UniProt O95633); test: compounds binding follistatin-related protein 3 – biochemical, small-molecule microarray, 635 nm fluorescence, primary screen (AID 1105); conditions: FSTL3 binding, higher = more signal;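 further: score merges emission near 667 nm and signal to noise per printed spot across three slides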
Chain of Follistatin-related protein 3 (Homo sapiens) (O95633 whole entry, looked up): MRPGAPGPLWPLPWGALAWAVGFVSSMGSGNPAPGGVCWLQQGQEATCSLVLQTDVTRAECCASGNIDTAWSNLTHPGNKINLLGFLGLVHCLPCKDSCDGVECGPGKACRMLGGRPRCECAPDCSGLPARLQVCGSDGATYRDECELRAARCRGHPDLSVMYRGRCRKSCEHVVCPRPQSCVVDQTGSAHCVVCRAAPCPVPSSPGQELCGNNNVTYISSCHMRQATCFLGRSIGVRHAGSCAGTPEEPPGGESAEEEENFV

[9] = biological target: Dickkopf-related protein 1 (Homo sapiens) (UniProt O94907); test: small molecules binding DKK1 protein – biochemical, small-molecule microarray, 635 nm fluorescence scan, primary screen (AID 1106); conditions: higher = more signal;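 further: score merges emission near 667 nm with signal to noise over three replicate slides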
Chain of Dickkopf-related protein 1 (Homo sapiens) (O94907 whole entry, looked up): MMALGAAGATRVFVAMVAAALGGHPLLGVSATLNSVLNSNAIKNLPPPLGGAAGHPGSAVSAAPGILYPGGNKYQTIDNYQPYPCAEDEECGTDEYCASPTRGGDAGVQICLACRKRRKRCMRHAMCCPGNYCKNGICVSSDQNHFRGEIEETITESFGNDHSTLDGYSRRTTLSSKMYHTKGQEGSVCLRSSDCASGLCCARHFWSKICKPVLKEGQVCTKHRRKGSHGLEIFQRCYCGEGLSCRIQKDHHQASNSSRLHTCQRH

[10] = test system: Inhibin beta A chain (activin A); test: small molecules binding activin A – biochemical, small-molecule microarray, 635 nm fluorescence scan, primary screen (AID 1107); conditions: INHBA, higher = more signal;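 further: mouse activin A protein probed at 4.33 µg/mL on printed slides; score merges bound-protein fluorescence near 667 nm with spot signal-to-noise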
[11] = test system: Human papillomavirus type 1a protein E7 (residues 44-93); test: small molecules binding HPV E7 44-93 – biochemical, small-molecule microarray, residues 44-93, 635 nm fluorescence, primary screen (AID 1108); conditions: fluorescence 635 nm, higher = more signal;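 further: E7 fragment applied at 1 µg/mL in TBST for 1 h at 4 C; score combines spot fluorescence with its signal to noise ratio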
[12] = hepatitis C replication reporter changes, two-sided – Huh7 cells, luciferase reporter, HCV replication inhibitor project, primary screen (AID 1109); conditions: Huh7 HCV replicon luciferase reporter, 48 h; higher = more signal;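 further: huh7 hepatoma cells harbouring a luciferase neomycin HCV replicon reporter; luciferase luminescence as measure of HCV replicon replication; test concentration not given here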
[13] = biological target: Left-right determination factor 2 (Homo sapiens) (UniProt O00292); test: small molecules binding LEFTY2 protein – biochemical, small-molecule microarray, 635 nm fluorescence scan, primary screen (AID 1110); conditions: higher = more signal
Chain of Left-right determination factor 2 (Homo sapiens) (O00292 whole entry, looked up): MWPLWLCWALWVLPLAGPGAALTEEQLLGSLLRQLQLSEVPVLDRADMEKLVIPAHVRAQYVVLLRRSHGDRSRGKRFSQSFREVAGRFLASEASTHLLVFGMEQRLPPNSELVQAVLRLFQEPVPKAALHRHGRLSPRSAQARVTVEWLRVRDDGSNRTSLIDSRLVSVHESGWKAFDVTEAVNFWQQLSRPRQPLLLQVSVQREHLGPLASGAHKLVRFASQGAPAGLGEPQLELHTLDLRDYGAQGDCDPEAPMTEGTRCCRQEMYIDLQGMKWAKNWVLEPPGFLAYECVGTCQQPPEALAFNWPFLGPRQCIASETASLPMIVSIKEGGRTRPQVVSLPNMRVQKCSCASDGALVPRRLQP

[14] = biological target: Calmodulin-1 (Homo sapiens) (UniProt P0DP23); test: small molecules binding calmodulin-1 with EGTA – biochemical, small-molecule microarray, Cy5-labelled CALM1, profiling panel (AID 1111); conditions: Cy5-CALM1 binding fluorescence, higher = more signal;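 further: labelled calmodulin applied in Tris saline Tween buffer holding calcium plus EGTA and DTT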
[15] = biological target: Calmodulin-1 (Homo sapiens) (UniProt P0DP23); test: small molecules binding Ca-loaded calmodulin-1 – biochemical, small-molecule microarray, Cy5-labelled CALM1, plus calcium, artefact control for SMM control-protein annotation, profiling panel (AID 1112); conditions: Cy5-CALM1 binding fluorescence, higher = more signal;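 further: score merges spot fluorescence with signal to noise from triplicate slides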
[16] = probe aWnt5a binding to arrayed compounds – biochemical, biotinylated probe, 635/667 nm fluorescence, primary screen (AID 1113); conditions: small-molecule microarray, higher = more signal;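 further: score merges 667 nm fluorescence intensity with signal-to-noise per printed feature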
[17] = probe aShh binding to arrayed compounds – biochemical, biotinylated probe, 635/667 nm fluorescence, primary screen (AID 1114); conditions: small-molecule microarray, higher = more signal;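 further: probe is biotin-labelled aShh protein from a stem cell growth factor screen; measures binding of labelled protein to compounds printed on the slide; score merges feature fluorescence at 667 nm with signal-to-noise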
[18] = probe aNog binding to arrayed compounds – biochemical, biotinylated probe, 635/667 nm fluorescence, primary screen (AID 1115); conditions: small-molecule microarray, higher = more signal;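 further: probe is biotinylated aNog protein used at 0.15 µg/mL for 1 h at 4 C; z-score combines 667 nm fluorescence of each spot with its signal to noise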
[19] = biological target: Torsin-1A-interacting protein 1 (Homo sapiens) (UniProt Q5JTV8); test: compound microarray binding of lysate hLAP1 – cell lysate, small-molecule microarray, COS7 lysate, 635/667 nm fluorescence, primary screen (AID 1116); conditions: 635 nm fluorescence, higher = more signal
Chain of Torsin-1A-interacting protein 1 (Homo sapiens) (Q5JTV8 whole entry, looked up): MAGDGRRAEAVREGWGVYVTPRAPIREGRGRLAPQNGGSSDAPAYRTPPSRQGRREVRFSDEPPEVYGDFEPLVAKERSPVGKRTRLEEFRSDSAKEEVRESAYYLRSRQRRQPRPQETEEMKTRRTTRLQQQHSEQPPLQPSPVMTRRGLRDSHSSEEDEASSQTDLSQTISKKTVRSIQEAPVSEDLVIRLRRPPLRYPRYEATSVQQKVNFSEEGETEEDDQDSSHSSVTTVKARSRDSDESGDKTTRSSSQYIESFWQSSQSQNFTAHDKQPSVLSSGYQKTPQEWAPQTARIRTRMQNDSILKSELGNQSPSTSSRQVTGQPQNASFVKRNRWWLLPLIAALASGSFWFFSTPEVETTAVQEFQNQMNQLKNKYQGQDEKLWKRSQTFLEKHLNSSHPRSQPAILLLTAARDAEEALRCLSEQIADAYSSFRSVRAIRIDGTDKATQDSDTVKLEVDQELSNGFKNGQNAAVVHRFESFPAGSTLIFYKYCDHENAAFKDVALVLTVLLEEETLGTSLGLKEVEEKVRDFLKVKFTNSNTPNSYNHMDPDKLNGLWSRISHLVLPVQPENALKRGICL

[20] = biological target: Alpha-bungarotoxin (Bungarus multicinctus) (UniProt P60615); test: compounds binding labelled alpha-BTX control protein – biochemical, small-molecule microarray, Alexa647 label, 635/667 nm fluorescence, artefact control for SMM control protein annotation, profiling panel (AID 1117); conditions: alpha-BTX-A647 binding fluorescence, higher = more signal
Chain of Alpha-bungarotoxin (Bungarus multicinctus) (P60615 whole entry, looked up): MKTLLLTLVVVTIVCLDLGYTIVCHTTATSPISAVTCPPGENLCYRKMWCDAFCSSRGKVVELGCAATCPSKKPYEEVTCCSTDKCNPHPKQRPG

Compound | composite z-score [1] | composite z-score [2] | composite z-score [3] | z-score [4] | composite z-score [5] | composite z-score [6] | composite z-score [7] | composite z-score [8] | composite z-score [9] | composite z-score [10] | composite z-score [11] | z-score [12] | composite z-score [13] | composite z-score [14] | composite z-score [15] | composite z-score [16] | composite z-score [17] | composite z-score [18] | composite z-score [19] | composite z-score [20]
C=C(COC)C(=O)CC[C@@H](OC(=O)c1ccccc1-c1ccccc1C(=O)O)c1cccc(OCCO)c1 | 0.147 | -0.0386 | 0.0203 | 0.306 (inactive) | 0.552 | -0.116 | -0.837 | -0.0053 | -0.0221 | 1.19 | -1.75 | -0.54 | 0.0941 | -1.17 | -1.09 | -0.096 | -0.153 | 0.176 | 0.671 | 1.02
C#CCN1C(C(=O)OCC)OC[C@H]1c1ccccc1 (stereo not given in full) | 0.312 | 0.461 | -0.502 | -0.577 (inactive) | 0.388 | -0.0229 | 0.421 | 0.901 | 0.428 | -0.352 | 1.35 | -0.354 | 0.677 | -0.128 | -0.605 | -0.175 | -0.167 | -0.21 | 1.49 | 0.327
CC(C)(C)OC(=O)CC[C@@]12N=C(c3ccc(OCCCO)cc3)O[C@@H]1c1ccccc1N(Cc1ccccc1)C2=O | 0.727 | 0.692 | 1.05 | -0.00084 (inactive) | 0.732 | 1.19 | -0.244 | 0.51 | 0.117 | 1.14 | -0.0568 | -2.38 | -0.202 | 0.61 | 0.621 | -0.0327 | 0.138 | 0.943 | 0.786 | 1.36
CC(C)C(=C=CC[C@H](O)c1ccc(OCCO)cc1)C[C@H](O)COCc1ccccc1 | 1.12 | -0.0067 | -0.226 | -0.642 (inactive) | 0.498 | 0.653 | -0.445 | 0.421 | 0.141 | 1.42 | 0.162 | -1.87 | -0.022 | 0.59 | -0.627 | -0.0403 | 0.0469 | 0.217 | 0.833 | 1.07
C=C(COC)C(=O)CC[C@H](OC(=O)c1cccnc1)c1cccc(OCCO)c1 | 0.935 | 0.706 | 0.169 | -0.686 (inactive) | 1.09 | 0.538 | 0.041 | 0.431 | 0.994 | 1.23 | -0.298 | -0.87 | 0.203 | -0.638 | -0.282 | 0.506 | 0.841 | 0.958 | 1.49 | -0.923
C=CCNC(=O)[C@@H]1[C@H]2C(=O)O[C@H](c3ccccc3)[C@H](c3ccccc3)N2[C@H](c2ccc(O)cc2)[C@@]12C(=O)Nc1ccc(C#Cc3ccc(OC)cc3)cc12 | 0.775 | 0.74 | 0.273 | -0.934 (inactive) | 0.564 | 1.26 | 0.312 | 0.961 | 0.389 | 0.311 | 0.927 | -2.67 | 0.239 | 1.61 | 0.941 | -0.0236 | 1.03 | -0.274 | 1.02 | 2.75
O=C1N(CCS(=O)(=O)c2ccccc2)Cc2ccccc2[C@@H]2OC(c3ccc(OCCCO)cc3)=N[C@]12Cc1ccccc1 | 1.61 | 1.22 | 1.14 | -0.127 (inactive) | 1.37 | 1.33 | 0.267 | 1.33 | 0.797 | 0.49 | 0.427 | -1.4 | 0.533 | 1.88 | 0.189 | 0.0614 | 0.191 | 0.998 | 1.16 | 2.73
C=CCN1C(=O)[C@@]2(O[C@@H](CCn3cc(CCO)nn3)[C@H]([Si](C)(C)c3ccc(OC)cc3)[C@H]2C)c2cc(N3C(=O)c4cccc5cccc3c45)ccc21 | 0.579 | 0.13 | -0.224 | -3.34 (inactive) | 0.466 | 0.308 | 0.234 | 0.688 | 0.315 | 0.58 | 0.51 | -5.22 | -0.165 | 1.37 | 0.258 | 0.0733 | -0.138 | 0.473 | 0.482 | 1.6
CCCCCN1CC=CC23O[C@@H]4/C=C\CCC(C)OC(=O)C4[C@H]2C(=O)N(CCO)[C@@H]3C1=O (stereo not given in full) | 1.3 | -0.205 | 0.791 | -0.688 (inactive) | -0.825 | -0.413 | -1.81 | -1.13 | -1.2 | 1.57 | 0.408 | 0.382 | -1.43 | -0.659 | -0.295 | -0.176 | -0.279 | 0.552 | -0.0418 | -1.7
[N-]=[N+]=NCc1ccccc1C[C@@]1(C(=O)NCc2ccccc2)N=C(c2ccc(OCCCO)cc2)O[C@@H]1c1ccccc1 | 0.92 | 0.928 | 1.12 | -1.4 (inactive) | 0.185 | 0.6 | -0.471 | -0.159 | -0.373 | 0.661 | 0.212 | -3.05 | -0.592 | 1.43 | 1.21 | 0.0761 | 0.0644 | 0.868 | 0.595 | 0.732
CC(=O)NCCCC[C@@H]1NC(=O)[C@@H]2C[C@H](C(=O)O)[C@H](c3cccc(OCCO)c3)N2C1=O | 1.25 | -0.018 | -0.37 | -0.877 (inactive) | 1.13 | 1.21 | 0.782 | 0.787 | 1.21 | -0.456 | 0.952 | 0.436 | 1.46 | -0.188 | -0.789 | -0.0403 | -0.0626 | -0.37 | 0.947 | 1.03
